In PMC10726135, “HNF4α isoforms regulate the circadian balance between carbohydrate and lipid metabolism in the liver” one finds binding signal data, which are given here for 42 sequences.

Over roughly 18,000 sequences, “log2 normalized intensity” has its median near 0.36; the highest 2% begin near 7.3. The sample holds the highest values, similar sequences and a random draw of the others, so the mix is not that of the screen.

This assay concerns the target T1, HNF4alpha8 (COS-7 nuclear extract) (Homo sapiens, UniProt P41235-5 1-452).
T1 sequence: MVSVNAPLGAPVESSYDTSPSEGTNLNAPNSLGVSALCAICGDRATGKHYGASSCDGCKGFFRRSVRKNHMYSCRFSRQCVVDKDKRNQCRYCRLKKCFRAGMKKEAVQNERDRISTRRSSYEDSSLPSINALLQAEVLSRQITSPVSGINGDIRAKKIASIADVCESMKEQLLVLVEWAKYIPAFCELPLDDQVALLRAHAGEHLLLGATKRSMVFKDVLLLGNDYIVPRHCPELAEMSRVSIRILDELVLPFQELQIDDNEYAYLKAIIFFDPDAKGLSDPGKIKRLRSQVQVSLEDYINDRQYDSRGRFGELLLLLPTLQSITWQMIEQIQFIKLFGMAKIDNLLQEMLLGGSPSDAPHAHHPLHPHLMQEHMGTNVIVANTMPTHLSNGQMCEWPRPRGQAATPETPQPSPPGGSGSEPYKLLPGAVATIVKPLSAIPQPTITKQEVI
The experiment in a line: protein-binding microarray; COS-7 nuclear extract on double-stranded Agilent 4x180k PBM; binding buffer, salt, pH and temperature not given in the material; high values mean tight binding. The settings on record: chain copies: 2; label: 3' end of strand 1 on the slide; dsDNA, one strand shown. An outline of the steps:
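COS-7 cells were transiently transfected by CaPO4 with an expression vector for a human HNF4α isoform, and nuclear extracts were prepared from them. The extracts were applied to a custom Agilent SurePrint G3 4x180k array of double-stranded ~60-nt oligonucleotides, with ~44,000 test sequences spotted in quadruplicate. An Agilent G2565CA scanner imaged bound HNF4α at 2-µm resolution. Binding signal is the background-corrected, normalized gProcessedSignal from Agilent software.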
Consider “GGCCAGGTGGGCTGCTCCCAGTGCCCTTTGGCCTAGGGAGATTAGAGTATCGGTCGA”, for which the binding signal was determined as 4.47 log2 normalized intensity.

For the sequence “TTAAGAACTGGAGTAAAGGTCACTCTTGCTGCCTAGGGAGATTAGAGTATCGGTCGA”, the binding signal was found to be 3.94 log2 normalized intensity. In the case of “GAACATGGACTTTGAACCTCTCTTCTTTTTGCCTAGGGAGATTAGAGTATCGGTCGA”, the binding signal came to 7.93 log2 normalized intensity. As for “GTACTTTGTACATGGGAATAGACATTCCAGGCCTAGGGAGATTAGAGTATCGGTCGA”, the binding signal turned out to be 1.99 log2 normalized intensity. For the sequence “TGCCTGCAGGAGAGAGCAAAGTCCACGCATGCCTAGGGAGATTAGAGTATCGGTCGA”, the binding signal came out at 6.82 log2 normalized intensity.

As for “ACATTAATCAGTCGCGTATCTGACTTTATCGCCTAGGGAGATTAGAGTATCGGTCGA”, the binding signal came out at 0.606 log2 normalized intensity. Turning to “GCTTACAACTCTAAGGGGGAAAGTCCACGTGCCTAGGGAGATTAGAGTATCGGTCGA”, the binding signal was found to be 4.61 log2 normalized intensity. Turning to “TGCTAAGTGCCATGTAATCAAACTGAACTTGCCTAGGGAGATTAGAGTATCGGTCGA”, the binding signal came out at 2.1 log2 normalized intensity.

As for “GTTGCCTGTGAGTCAGGTACCTGCTTCTGCGCCTAGGGAGATTAGAGTATCGGTCGA”, the binding signal was 0.609 log2 normalized intensity. In the case of “AGGGTCTTTGCAACTGTGTGTGGCCTGCACGCCTAGGGAGATTAGAGTATCGGTCGA” it was 1.53 log2 normalized intensity.

Consider “GAGTGACCTGGTATTGCAAGTATTTCACCCGCCTAGGGAGATTAGAGTATCGGTCGA”, for which the binding signal worked out at 1.59 log2 normalized intensity.

For the sequence “GGGTTAGGCCTTTAGAGGATTTACTTATACGCCTAGGGAGATTAGAGTATCGGTCGA”, the binding signal was found to be 0.821 log2 normalized intensity. As for “CACGTGCAAAGTACAAAGTACAGAGATGGCGCCTAGGGAGATTAGAGTATCGGTCGA”, the binding signal was found to be 3.78 log2 normalized intensity. “AGTATATTGGCTTGGCTGTGTCCCTTGACCGCCTAGGGAGATTAGAGTATCGGTCGA”: the binding signal stood at 3.67 log2 normalized intensity. The value for “CACAAAAAGGCTGTCACACTTGCCCTTTGCGCCTAGGGAGATTAGAGTATCGGTCGA” was 5.42 log2 normalized intensity; that for “ACTGTAACCTTTGCCCCCCTGGGCTCAAGCGCCTAGGGAGATTAGAGTATCGGTCGA” was 6.27 log2 normalized intensity; that for “GTTCAAACTTTATTTGATGATGAAGCAACAGCCTAGGGAGATTAGAGTATCGGTCGA” was 0.662 log2 normalized intensity.

On to “TTCTGGTCAAAGGTCAATGAAGCTCTTGCTGCCTAGGGAGATTAGAGTATCGGTCGA”, for which the binding signal is 6.15 log2 normalized intensity. In the case of “GTTATCTATGGAACATGGACTTTGAACCTCGCCTAGGGAGATTAGAGTATCGGTCGA” it was 10.9 log2 normalized intensity; in that of “GCGCATCGGGCGCCAGCGCCCCCGTGTGGCGCCTAGGGAGATTAGAGTATCGGTCGA”, 1.2 log2 normalized intensity. Take “CCTTACCTCCATTAACTAACCTTTGAACCAGCCTAGGGAGATTAGAGTATCGGTCGA”: the binding signal came to 7.58 log2 normalized intensity.

With “GCCAGCCAGGGCCACCCATCAGTGGACTTTGCCTAGGGAGATTAGAGTATCGGTCGA”, the binding signal was found to be 7.34 log2 normalized intensity. In the case of “AAGAAACTCGTGGCATTTTTGCCCCTGCCCGCCTAGGGAGATTAGAGTATCGGTCGA” it was 3.61 log2 normalized intensity; in that of “CCAGCTAGAAGCAGTGGGACAAAGGTCACAGCCTAGGGAGATTAGAGTATCGGTCGA”, 6.82 log2 normalized intensity; in that of “TTTCTTAATTGCCCTTTGCCCTTTGCCCAAGCCTAGGGAGATTAGAGTATCGGTCGA”, 8.84 log2 normalized intensity. With “CCTTTTATTTTCTTATCTGCCTAGGCATTTGCCTAGGGAGATTAGAGTATCGGTCGA”, the binding signal is 1.58 log2 normalized intensity. In the case of “ACTTTGCCCTTTTTTTCTCTCCCCTTTTAAGCCTAGGGAGATTAGAGTATCGGTCGA” it was 2.63 log2 normalized intensity; in that of “CTCAGTCATACCACATGGATGGATTCAGATGCCTAGGGAGATTAGAGTATCGGTCGA”, 0.256 log2 normalized intensity; in that of “GAGGTGGGCCCAGGGTTCTCTGTGACCTTTGCCTAGGGAGATTAGAGTATCGGTCGA”, 7.62 log2 normalized intensity. Regarding “CCCTCAGAGCTCAGATGAACTTTGCCTTAGGCCTAGGGAGATTAGAGTATCGGTCGA”, the binding signal was determined as 6.28 log2 normalized intensity. For the sequence “TCTGCAAGGCAACTGACCTTTGGATCTGGGGCCTAGGGAGATTAGAGTATCGGTCGA”, the binding signal amounted to 8.01 log2 normalized intensity.

As to “TTGCTTAAGCATAGCAAAAGTGACCTTTGCGCCTAGGGAGATTAGAGTATCGGTCGA”, the binding signal was determined as 9.23 log2 normalized intensity. In the case of “CTCATGTGGTCCTAAGACTGACCTTTGATCGCCTAGGGAGATTAGAGTATCGGTCGA”, the binding signal is 10.6 log2 normalized intensity. In the case of “AAGGTTGGTTTTTGGAGACAGGAGTAGTCAGCCTAGGGAGATTAGAGTATCGGTCGA” it was 0.982 log2 normalized intensity; in that of “GTAATGACATGCAGTATGGGGACTTTGGACGCCTAGGGAGATTAGAGTATCGGTCGA”, 7.1 log2 normalized intensity. Regarding “GACCTGTCTTCCTGGTGACCTTTGTTTGGTGCCTAGGGAGATTAGAGTATCGGTCGA”, the binding signal turned out to be 5.66 log2 normalized intensity. In the case of “GTTGGGCAGAAGGTGTTTCAGATGGACCAAGCCTAGGGAGATTAGAGTATCGGTCGA” it was 1.98 log2 normalized intensity. With “TCCAGATCAAGGATTTTTTCTTGGACTTTGGCCTAGGGAGATTAGAGTATCGGTCGA”, the binding signal came to 5.67 log2 normalized intensity. In the case of “ACTGCCCGCTGGCCTCCCCATCCTCATGACGCCTAGGGAGATTAGAGTATCGGTCGA” it was 2.93 log2 normalized intensity; in that of “CATGCTCTTGGAATGTTGAACCTTTCTTTGGCCTAGGGAGATTAGAGTATCGGTCGA”, 3.19 log2 normalized intensity; in that of “TAACTCCTTTGTGTGAATCGACCTTTAGCAGCCTAGGGAGATTAGAGTATCGGTCGA”, 6.42 log2 normalized intensity.

For “CCTTTCTACTGCCAGCCAGGGCCACCCATCGCCTAGGGAGATTAGAGTATCGGTCGA”, the binding signal came to 0.592 log2 normalized intensity.
